Test results published in the supplement of paper PMC11732987, “Enantioselective OTUD7B fragment discovery through chemoproteomics screening and high-throughput optimisation” (Communications Chemistry, 2025).

Experiments:
Test in all cases: log2 ratio of Biotin-Ahx-Ub-VS probe labelling (fragment/DMSO); higher = less target engagement (more negative = stronger competition), active = hit call of the paper (q ≤ 0.05, log2 ratio ≤ -1)
Conditions in all cases: compound concentration: 200 uM; treatment time: 3 h
USP9X = USP9X (UniProt Q93008)
Procedure, shortened: (§1)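 HEK293T lysate (495 µg per sample, in Tris/CHAPS/IGEPAL buffer with protease inhibitors) was treated in triplicate with fragment at 200 µM or with DMSO for 3 h. It was then treated with Biotin-Ahx-Ub-VS (0.5 µM final) for 1 h. Labelled DUBs were NeutrAvidin-enriched, digested with LysC and trypsin, and run by diaPASEF LC-MS/MS. Spectronaut label-free quantities were global-median-normalised. Values are average log2 ratios fragment/DMSO by unpaired t-test, using proteins with ≥2 unique peptides.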

UniProt O00487 = molecular target: UniProt O00487
Procedure, shortened: as §1

UniProt O00507 = molecular target: UniProt O00507
Procedure, shortened: as §1

UniProt P51784 = molecular target: UniProt P51784
Procedure, shortened: as §1

UniProt Q5T2D3 = molecular target: T1, UniProt Q5T2D3
T1 sequence (whole entry): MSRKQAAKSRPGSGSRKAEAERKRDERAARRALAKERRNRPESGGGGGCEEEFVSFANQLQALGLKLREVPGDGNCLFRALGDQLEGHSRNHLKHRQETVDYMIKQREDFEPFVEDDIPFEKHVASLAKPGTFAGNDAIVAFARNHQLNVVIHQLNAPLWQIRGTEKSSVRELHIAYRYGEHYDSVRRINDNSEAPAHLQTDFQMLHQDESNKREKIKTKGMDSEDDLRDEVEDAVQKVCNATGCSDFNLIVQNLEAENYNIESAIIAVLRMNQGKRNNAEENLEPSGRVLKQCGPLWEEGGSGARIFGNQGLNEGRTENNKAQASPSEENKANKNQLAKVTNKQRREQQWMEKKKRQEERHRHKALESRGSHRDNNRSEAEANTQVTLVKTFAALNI
Procedure, shortened: as §1

UniProt Q8TE49 = molecular target: T2, UniProt Q8TE49
T2 sequence (whole entry): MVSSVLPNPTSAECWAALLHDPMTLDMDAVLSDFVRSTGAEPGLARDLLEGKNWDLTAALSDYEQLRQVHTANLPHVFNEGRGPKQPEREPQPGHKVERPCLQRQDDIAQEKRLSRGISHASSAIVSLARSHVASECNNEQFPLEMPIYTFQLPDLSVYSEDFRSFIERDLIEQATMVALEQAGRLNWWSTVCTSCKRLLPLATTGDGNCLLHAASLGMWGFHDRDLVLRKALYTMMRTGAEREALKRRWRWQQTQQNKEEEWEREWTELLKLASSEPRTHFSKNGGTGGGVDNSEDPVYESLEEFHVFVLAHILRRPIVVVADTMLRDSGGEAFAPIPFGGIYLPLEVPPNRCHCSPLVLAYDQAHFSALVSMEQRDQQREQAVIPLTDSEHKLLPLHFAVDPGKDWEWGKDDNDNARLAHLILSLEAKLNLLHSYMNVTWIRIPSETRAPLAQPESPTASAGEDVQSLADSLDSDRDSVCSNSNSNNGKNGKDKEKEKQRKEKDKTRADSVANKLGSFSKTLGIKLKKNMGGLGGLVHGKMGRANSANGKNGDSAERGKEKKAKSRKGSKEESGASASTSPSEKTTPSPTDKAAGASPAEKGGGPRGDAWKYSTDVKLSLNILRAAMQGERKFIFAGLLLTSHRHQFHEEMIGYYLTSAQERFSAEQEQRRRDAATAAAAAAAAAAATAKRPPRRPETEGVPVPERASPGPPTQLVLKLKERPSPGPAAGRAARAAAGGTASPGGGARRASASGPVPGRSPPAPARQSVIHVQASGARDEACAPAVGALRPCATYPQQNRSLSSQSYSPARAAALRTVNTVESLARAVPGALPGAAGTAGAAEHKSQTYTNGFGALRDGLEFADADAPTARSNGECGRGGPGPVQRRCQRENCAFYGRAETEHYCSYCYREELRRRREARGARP
Procedure, shortened: as §1

UniProt Q9P2H5 = molecular target: T3, UniProt Q9P2H5
T3 sequence (whole entry): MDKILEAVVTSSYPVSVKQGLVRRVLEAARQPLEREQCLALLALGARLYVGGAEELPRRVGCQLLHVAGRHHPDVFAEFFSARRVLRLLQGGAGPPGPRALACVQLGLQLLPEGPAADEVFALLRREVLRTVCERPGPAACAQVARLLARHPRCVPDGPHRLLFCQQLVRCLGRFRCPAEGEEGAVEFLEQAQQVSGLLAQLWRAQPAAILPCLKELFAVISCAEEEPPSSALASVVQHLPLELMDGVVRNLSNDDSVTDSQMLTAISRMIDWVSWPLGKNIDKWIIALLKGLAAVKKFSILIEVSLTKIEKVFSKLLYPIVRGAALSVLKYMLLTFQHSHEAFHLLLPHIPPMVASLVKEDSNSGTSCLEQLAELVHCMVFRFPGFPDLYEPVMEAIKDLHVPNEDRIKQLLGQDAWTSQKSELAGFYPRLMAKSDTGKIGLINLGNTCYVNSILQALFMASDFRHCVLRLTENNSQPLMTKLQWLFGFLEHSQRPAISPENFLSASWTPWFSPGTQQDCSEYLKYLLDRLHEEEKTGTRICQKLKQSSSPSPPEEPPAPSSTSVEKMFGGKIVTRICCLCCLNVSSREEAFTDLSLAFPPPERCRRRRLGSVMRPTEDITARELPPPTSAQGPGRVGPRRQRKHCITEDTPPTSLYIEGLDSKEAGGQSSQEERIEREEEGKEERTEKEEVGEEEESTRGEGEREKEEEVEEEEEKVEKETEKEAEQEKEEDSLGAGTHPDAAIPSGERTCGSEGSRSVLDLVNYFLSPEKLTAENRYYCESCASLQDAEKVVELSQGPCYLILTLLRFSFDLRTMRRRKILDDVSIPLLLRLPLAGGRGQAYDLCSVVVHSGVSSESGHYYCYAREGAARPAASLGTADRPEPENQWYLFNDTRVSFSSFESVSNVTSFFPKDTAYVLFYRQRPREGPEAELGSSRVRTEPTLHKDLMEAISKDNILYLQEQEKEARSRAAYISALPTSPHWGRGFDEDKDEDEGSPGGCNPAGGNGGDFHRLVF
Procedure, shortened: as §1

UniProt Q9UGI0 = molecular target: T4, UniProt Q9UGI0
T4 sequence (whole entry): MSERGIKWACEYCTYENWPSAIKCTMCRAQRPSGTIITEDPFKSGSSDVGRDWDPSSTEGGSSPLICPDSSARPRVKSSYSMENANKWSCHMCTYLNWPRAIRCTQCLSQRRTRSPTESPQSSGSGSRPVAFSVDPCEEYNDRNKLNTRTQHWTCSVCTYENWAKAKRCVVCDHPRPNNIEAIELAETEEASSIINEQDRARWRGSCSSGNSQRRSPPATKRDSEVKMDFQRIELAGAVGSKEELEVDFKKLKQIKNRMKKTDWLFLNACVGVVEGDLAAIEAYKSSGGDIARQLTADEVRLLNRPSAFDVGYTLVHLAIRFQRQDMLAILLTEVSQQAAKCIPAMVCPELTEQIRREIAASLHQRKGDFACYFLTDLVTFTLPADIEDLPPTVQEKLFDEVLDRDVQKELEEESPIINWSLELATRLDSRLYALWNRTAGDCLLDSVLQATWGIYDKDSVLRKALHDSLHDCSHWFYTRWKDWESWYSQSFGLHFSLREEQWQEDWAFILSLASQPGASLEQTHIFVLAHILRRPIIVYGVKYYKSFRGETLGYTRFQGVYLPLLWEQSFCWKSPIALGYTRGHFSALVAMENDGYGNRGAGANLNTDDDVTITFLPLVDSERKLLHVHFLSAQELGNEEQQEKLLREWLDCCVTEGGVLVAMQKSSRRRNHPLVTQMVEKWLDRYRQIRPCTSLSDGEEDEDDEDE
Procedure, shortened: as §1

YOD1 = molecular target: T5, YOD1 (UniProt Q5VVQ6)
T5 sequence (whole entry): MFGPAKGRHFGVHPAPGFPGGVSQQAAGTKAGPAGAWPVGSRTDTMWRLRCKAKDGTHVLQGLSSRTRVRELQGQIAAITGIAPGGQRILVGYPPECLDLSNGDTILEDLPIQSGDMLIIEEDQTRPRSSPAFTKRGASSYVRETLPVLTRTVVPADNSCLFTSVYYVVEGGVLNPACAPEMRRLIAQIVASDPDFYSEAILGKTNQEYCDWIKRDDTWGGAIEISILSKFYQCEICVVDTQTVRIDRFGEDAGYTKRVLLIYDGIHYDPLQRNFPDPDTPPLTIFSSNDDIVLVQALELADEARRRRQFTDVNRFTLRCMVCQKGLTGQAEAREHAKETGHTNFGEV
Procedure, shortened: as §1

Measured: log2 ratio of Biotin-Ahx-Ub-VS probe labelling

Chain of UniProt O00507 (O00507 whole entry): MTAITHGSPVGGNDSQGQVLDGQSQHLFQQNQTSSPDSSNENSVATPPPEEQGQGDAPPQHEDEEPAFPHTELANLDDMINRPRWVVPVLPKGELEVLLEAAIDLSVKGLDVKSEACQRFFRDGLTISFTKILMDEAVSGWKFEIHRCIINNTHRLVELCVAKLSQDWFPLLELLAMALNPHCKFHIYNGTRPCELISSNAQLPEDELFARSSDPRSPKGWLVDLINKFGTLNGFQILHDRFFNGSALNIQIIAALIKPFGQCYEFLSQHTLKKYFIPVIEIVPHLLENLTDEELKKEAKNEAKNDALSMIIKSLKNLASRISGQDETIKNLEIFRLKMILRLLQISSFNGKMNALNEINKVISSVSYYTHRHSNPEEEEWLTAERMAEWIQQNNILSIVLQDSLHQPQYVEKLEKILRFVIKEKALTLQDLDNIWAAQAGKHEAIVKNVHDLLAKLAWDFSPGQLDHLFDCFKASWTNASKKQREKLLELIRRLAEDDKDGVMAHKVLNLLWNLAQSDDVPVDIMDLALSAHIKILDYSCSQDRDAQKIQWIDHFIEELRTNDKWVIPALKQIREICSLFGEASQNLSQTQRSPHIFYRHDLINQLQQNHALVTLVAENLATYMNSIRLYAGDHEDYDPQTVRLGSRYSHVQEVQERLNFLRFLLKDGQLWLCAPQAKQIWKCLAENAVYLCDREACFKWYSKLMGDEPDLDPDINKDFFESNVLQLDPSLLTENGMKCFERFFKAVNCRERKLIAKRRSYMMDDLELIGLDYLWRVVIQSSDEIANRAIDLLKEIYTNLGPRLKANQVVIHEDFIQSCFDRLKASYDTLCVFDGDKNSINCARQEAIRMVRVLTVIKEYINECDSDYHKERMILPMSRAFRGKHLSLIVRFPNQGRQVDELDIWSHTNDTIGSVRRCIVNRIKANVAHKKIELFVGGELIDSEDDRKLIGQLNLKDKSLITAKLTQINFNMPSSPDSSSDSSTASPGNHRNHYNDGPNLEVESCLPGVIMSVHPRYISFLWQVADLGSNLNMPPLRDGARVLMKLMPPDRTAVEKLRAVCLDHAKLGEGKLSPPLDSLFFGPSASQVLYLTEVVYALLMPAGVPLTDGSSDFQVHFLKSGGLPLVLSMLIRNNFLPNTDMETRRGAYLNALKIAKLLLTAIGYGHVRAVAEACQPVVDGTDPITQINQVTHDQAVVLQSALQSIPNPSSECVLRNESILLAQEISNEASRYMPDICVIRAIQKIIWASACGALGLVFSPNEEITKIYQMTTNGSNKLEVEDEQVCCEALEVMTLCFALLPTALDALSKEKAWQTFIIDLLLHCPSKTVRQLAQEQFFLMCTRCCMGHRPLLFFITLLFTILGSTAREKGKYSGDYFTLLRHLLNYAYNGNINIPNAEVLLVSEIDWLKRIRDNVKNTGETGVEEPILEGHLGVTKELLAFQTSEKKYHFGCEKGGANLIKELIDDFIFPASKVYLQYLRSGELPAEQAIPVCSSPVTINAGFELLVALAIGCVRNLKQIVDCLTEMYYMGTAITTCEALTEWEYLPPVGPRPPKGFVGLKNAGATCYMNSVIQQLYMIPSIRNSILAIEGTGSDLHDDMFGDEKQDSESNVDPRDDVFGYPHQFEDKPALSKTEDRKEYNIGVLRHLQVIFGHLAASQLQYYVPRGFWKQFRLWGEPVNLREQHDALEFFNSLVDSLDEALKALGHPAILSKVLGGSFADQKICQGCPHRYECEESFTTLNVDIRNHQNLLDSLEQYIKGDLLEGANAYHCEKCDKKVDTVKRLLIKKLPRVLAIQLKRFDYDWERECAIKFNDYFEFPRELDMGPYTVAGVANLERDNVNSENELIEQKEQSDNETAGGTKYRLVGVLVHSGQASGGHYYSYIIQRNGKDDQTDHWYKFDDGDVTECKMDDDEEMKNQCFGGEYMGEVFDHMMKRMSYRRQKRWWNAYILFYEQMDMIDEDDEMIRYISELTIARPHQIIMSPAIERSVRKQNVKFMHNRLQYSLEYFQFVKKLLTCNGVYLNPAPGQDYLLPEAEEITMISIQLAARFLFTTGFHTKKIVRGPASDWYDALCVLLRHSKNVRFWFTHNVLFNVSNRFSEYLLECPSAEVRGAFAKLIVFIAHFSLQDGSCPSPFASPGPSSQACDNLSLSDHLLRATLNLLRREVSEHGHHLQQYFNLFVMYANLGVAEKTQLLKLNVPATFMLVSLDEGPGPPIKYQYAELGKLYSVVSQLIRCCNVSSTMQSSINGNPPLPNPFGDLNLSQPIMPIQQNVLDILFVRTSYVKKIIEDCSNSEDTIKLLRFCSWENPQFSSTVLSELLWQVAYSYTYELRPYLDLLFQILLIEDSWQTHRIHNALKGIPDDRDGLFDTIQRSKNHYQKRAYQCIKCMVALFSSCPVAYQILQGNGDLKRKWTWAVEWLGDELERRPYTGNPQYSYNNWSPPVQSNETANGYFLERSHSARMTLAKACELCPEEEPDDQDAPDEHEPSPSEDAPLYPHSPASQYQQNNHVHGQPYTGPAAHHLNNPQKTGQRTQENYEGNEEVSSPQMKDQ
Chain of USP9X (Q93008 whole entry, the tested form may be a part): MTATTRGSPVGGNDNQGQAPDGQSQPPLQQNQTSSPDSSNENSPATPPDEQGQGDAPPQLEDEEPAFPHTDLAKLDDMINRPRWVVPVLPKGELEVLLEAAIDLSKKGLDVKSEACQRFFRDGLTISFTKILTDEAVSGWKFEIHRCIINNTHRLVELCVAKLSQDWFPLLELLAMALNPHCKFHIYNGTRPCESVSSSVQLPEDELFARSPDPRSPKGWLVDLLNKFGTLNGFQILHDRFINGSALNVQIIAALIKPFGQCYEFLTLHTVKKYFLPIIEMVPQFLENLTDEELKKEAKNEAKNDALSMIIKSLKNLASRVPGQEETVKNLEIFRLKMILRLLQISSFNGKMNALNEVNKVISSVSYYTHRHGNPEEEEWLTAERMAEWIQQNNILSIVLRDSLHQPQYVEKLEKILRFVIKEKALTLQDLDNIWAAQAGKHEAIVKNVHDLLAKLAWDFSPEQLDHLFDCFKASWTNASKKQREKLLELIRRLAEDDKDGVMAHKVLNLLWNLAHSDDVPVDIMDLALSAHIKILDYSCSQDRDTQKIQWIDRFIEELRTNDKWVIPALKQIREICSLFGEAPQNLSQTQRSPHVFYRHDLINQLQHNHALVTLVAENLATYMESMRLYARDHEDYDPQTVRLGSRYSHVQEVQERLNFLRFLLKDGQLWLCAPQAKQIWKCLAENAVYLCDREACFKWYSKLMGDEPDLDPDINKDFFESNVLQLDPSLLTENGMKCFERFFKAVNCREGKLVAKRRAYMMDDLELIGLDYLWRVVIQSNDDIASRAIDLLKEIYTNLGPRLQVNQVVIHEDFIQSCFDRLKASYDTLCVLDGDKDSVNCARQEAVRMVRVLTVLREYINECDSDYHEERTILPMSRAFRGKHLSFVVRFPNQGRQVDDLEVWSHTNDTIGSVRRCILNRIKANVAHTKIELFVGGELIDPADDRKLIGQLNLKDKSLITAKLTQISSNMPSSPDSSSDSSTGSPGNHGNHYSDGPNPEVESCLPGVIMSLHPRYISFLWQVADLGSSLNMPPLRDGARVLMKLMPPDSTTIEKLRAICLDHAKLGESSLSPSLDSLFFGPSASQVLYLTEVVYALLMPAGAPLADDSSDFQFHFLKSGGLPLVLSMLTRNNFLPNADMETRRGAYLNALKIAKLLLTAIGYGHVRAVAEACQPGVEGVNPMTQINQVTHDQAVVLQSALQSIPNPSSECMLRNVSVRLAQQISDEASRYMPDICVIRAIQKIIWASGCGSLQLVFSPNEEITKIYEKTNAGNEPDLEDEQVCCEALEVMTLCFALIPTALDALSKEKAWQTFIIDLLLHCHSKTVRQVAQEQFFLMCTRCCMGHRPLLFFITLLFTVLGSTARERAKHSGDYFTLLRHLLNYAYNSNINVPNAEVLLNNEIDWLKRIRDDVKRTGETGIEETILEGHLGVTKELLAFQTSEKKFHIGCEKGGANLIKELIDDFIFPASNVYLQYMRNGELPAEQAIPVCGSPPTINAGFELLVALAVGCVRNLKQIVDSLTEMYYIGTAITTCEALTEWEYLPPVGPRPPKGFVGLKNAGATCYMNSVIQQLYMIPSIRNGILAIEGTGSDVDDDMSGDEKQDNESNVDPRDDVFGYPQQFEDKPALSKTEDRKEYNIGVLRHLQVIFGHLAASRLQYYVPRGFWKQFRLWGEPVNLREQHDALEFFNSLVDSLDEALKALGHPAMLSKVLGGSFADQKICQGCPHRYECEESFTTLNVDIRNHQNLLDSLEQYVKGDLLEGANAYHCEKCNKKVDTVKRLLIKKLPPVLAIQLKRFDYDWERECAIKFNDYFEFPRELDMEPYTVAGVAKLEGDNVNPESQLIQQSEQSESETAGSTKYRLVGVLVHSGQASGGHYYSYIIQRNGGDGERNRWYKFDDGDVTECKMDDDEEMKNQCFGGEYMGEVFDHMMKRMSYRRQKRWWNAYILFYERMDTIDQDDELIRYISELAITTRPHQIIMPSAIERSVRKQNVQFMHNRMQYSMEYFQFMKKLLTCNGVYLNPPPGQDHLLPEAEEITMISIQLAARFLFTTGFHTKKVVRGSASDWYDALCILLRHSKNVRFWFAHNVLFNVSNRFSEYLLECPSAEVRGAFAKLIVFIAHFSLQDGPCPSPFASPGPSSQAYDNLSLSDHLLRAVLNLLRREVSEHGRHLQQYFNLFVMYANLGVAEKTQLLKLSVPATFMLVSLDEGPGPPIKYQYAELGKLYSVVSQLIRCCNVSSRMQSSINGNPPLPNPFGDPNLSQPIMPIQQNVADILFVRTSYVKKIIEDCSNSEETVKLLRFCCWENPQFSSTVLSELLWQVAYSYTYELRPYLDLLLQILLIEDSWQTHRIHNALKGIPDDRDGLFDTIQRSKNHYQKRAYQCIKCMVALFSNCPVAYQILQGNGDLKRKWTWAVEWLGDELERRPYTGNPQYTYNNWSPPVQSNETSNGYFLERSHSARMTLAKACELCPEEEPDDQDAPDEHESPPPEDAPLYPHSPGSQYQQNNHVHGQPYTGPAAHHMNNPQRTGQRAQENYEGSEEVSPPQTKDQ

CNC(=O)C1(NC(=O)CCl)CCCCC1
inactive: USP9X -0.228 | UniProt O00487 0.0455 | UniProt O00507 0.215 | UniProt P51784 0.188 | UniProt Q5T2D3 -0.364 | UniProt Q8TE49 -0.591 | UniProt Q9P2H5 -0.0698 | UniProt Q9UGI0 0.0155 | YOD1 -0.0513
